# Assay outcomes deposited in PubChem by National Center for Advancing Translational Sciences (NCATS).
# FH mod – Identification of activators of human fumarate hydratase by quantitative high-throughput screening; Potency, µM (top dose mostly 79.9 µM), hits mostly inhibitors; 54,000 tested, 0.22% active; FH coupled MDH/diaphorase resazurin fluorescence, 15 min; AID 1347055, 2019; Fumarate hydratase, mitochondrial (Homo sapiens), P07954; further: the screen sought activators but most active calls are inhibition curves; nearly all actives have a fitted effect of over 45% in size
# HTT-AS promoter – activators of huntingtin-antisense promoter activity. HEK293 HTT-AS promoter firefly luciferase reporter, 24 h; response scale: percent change from vehicle, -100% = no light. Potency, µM (top dose mostly 57.5 µM), most hits filed as activators. 48,000 tested, 0.24% active; further: nearly all actives have a fitted effect of over 55% in size
#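 HEK293 luciferase promoter-reporter cells (2,500/well) plated 24 h, then compounds added at up to 57.5 uM final for 24 h at 37 °C. Firefly luminescence by Dual-Glo, normalized to vehicle (0%) and zero RLU (-100%).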
# GPR32 ag – GPR32 (DRV1) agonism, beta-arrestin recruitment; 48,000 tested, 2.5% active; activation, % at 76.9 µM; O75388; CHO-K1 GPR32 beta-arrestin PathHunter luminescence, 90 min; zero percent set by DMSO-only wells;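 active means activation of at least 60% and not above a set upper limit, about 1 call in 100 departs from these limits; inconclusive means activation of 40% to 60%, or above that upper limit; inactive means activation under 40%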
# Target sequence (O75388 whole entry, looked up): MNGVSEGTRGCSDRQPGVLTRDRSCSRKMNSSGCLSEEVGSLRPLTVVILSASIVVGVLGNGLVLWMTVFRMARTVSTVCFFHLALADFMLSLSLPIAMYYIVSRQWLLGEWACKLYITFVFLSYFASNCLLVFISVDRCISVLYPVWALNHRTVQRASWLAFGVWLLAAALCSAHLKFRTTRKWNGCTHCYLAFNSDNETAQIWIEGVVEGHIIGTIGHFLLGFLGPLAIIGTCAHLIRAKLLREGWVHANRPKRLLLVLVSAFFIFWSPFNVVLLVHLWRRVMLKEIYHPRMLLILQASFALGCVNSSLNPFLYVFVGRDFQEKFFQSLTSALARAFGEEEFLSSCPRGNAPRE
#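 PathHunter enzyme-fragment complementation, CHO-K1 GPR32 stable line; 2,500 cells/well, overnight attach; cpd 90 min 37 °C 5% CO2; detection reagent 1 h RT; chemiluminescence. DMSO = EC0.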
# HTT promoter inh – inhibits huntingtin promoter activity; HEK293 HTT promoter firefly luciferase reporter, 24 h; 48,000 tested, 0.93% active; Potency, µM (doses to about 57.5 µM), most hits filed as inhibitors; further: nearly all actives have a fitted effect of over 50% in size
#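 HEK293 luciferase promoter-reporter cells (2,500/well) plated 24 h, then compounds added at up to 57.5 uM final for 24 h at 37 °C. Firefly luminescence by Dual-Glo, normalized to vehicle (0%) and zero RLU (-100%).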
# NTMT1 inhibitor – inhibitors of human N-terminal methyltransferase NTMT1; NTMT1 MTase-Glo SAH luminescence, purified enzyme; Potency, µM (top dose mostly 114 µM), hits mostly inhibitors; 59,000 tested, 2.5% active; AID 1645870; further: nearly all actives have a fitted effect of over 65% in size
# Target sequence (Q9BV86 whole entry, looked up): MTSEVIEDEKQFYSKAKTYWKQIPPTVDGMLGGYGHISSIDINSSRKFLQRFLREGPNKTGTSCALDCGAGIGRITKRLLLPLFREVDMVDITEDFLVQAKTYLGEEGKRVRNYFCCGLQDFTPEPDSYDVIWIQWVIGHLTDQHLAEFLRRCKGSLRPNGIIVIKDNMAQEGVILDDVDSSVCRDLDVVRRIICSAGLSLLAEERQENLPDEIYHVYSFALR
# Hits are given with their value; - = inactive; ? = inconclusive; . = not tested or not shown; ! = not active in a repeat; [ ] = remark or other dose. Compounds with a hit are over-represented: about 4.7% of the library has one in this group of screens. Unless noted, the call rests on the fitted dose curve; in most records, active means well fitted curve in the direction sought with a large enough effect; inconclusive means small, poorly fitted or top-dose-only effect, or another doubt; inactive means no such curve, though single readings can be large; an effect the other way counts as inactive or inconclusive.
SMILES,FH mod,HTT-AS promoter,GPR32 ag,HTT promoter inh,NTMT1 inhibitor
CCc1ccc(NC(=O)Cn2c(=O)n(CCCCC(=O)NCc3ccccc3Cl)c(=O)c3ccccc32)cc1,-,-,-,-,?
CCOc1ccc(NC(C)=O)cc1,-,-,-,-,-
Cc1cccc(C(=O)Nc2ccc(-c3nc4ccccc4s3)cc2Cl)c1,-,-,91.5,-,-
Cc1ccc(-n2ncc3c(N4CCN(C)CC4)ncnc32)cc1C,-,-,74.9,-,?
Cc1ccc(NC(=O)CSc2nccn2Cc2ccco2)cc1Cl,-,12.6µM,-,-,-
COc1ccc(C(=O)Nc2ccc(-c3nc4cc(C)ccc4o3)c(O)c2)cc1,-,-,-,-,-
Cc1cn([C@H]2C[C@H](N[S+](=O)([O-])Cc3cc(Cl)cc(Cl)c3)[C@@H](CO)O2)c(=O)[nH]c1=O,.,.,.,.,79µM
O=C(CSc1nccn1Cc1ccco1)Nc1cccc(F)c1,-,-,-,-,-
COc1ccc(-n2cc(-c3ccccc3)c3c(SC(C)C(C)=O)ncnc32)cc1 (centres undefined),-,-,99,-,-
COCCNC(=O)CCCn1c(SCC(=O)c2ccc(Br)cc2)nc2c(sc3ccccc32)c1=O,-,-,-,-,-
COc1ccc(NC(=O)CCc2c(C)nc3cc(-c4cccc(F)c4)nn3c2C)cc1Cl,-,-,-,2.2µM,-
COc1cc(O)ccc1OCCNCC(O)COc1cccc2[nH]c3ccccc3c12 (centres undefined),-,.,.,.,-
Cc1cccc(NC(=O)Cn2cc(C(=O)c3ccco3)c3ccccc32)c1C,-,-,-,?,79.4µM
COc1ccc(CC(=O)NC2CC(=O)N(c3cccc(F)c3)C2)cc1OC (centres undefined),-,-,-,-,-
CCCCCCCCCCCCOCCOCCOCCOCCOCCOCCOCCOCCOCCO,-,-,99,-,?
COc1ccc(N2CCN(c3nc4ccccc4n4c(C)nnc34)CC2)cc1,-,-,-,-,79µM
CCOc1cc(Cl)c(S(=O)(=O)n2cc(C)nc2CC)cc1Cl,?,-,-,15.8µM,-
Cc1ccc(-n2ncc3c(N4CCCCCC4)ncnc32)cc1Cl,-,-,-,0.355µM,-
C1=CCOCc2cc(ccc2OCCN2CCCC2)Nc2nccc(n2)-c2cccc(c2)OCC1,-,?,.,?,?
Cc1cc(F)ccc1NC(=O)c1ccc2nc(Cc3ccccc3)oc2c1,?,-,-,-,-
O=C(O)c1cc(O)c(O)c(O)c1,-,-,-,-,?
NC(=O)c1cccc2[nH]c(-c3ccc([C@H]4CCCN4)cc3F)nc12,-,?,.,-,44.7µM
CCCOc1ccc(C(=O)Nc2ccc3oc(-c4ccc5ccccc5c4)nc3c2)cc1,-,-,-,-[11.5 µM],-
CC(C)C(C)(C)C(C)(C)C(C)(C)S,-,-,-,-,32µM
Cc1ccc(-c2csc(=Nc3ccccc3)n2Cc2ccc3c(c2)OCO3)cc1,-,-,-,-,-
SMILES,FH mod,HTT-AS promoter,GPR32 ag,HTT promoter inh,NTMT1 inhibitor
CCS(=O)(=O)N1CCc2cc(C(=O)Nc3ccc(Br)cc3F)ccc21,-,-,74,?,89µM
COCCCn1c(-c2ccc(S(=O)(=O)N3CCOCC3)cc2)csc1=Nc1ccccc1,-,-,-,?,-
O=C(Nc1cccc(C(F)(F)F)c1)Nc1ccc2snnc2c1,-,-,?,?,-
Cc1ccc(C(=O)Nc2ccc(-c3nc4ccccc4s3)cc2C)cc1C,-,?,-,-,-
Cc1ccc2nc(COc3cccc(NC(=O)COc4ccccc4F)c3)cc(=O)n2c1,-,?,-,-,?
Cc1ccc(-c2c(C)n3c4c(=O)n(C)c(=O)n(C)c4nc3n2CCO)cc1,-,-,?,2µM,?
COc1ccccc1-c1cc(Nc2cccc(CS(N)(=O)=O)c2)ncn1,-,.,.,.,35.5µM
CC1CCN(S(=O)(=O)c2ccc3c(c2)oc(=O)n3CC(=O)NC(C)c2ccccc2)CC1 (centres undefined),?,-,-,14µM,-
CNC(=O)c1ccc(N2C(=S)N(c3cnc(C#N)c(C(F)(F)F)c3)C(=O)C23CCC3)cc1F,-,-,.,?,-
O=C1NC(=O)C(c2cnc3ccccn23)=C1c1cn2c3c(cc(F)cc13)CN(C(=O)N1CCCCC1)CC2,-,.,.,.,27µM!
CN(C)CCNC(=O)C1CCN(Cc2cc3ccccc3n2Cc2ccccc2)CC1,-,-,63.9,?,?
Cc1ccc(Cl)cc1NC(=O)c1ccc2snnc2c1,-,-,85,-,-
CC(C)(C)C1CCC(CC2=C(O)c3ccccc3C(=O)C2=O)CC1 (centres undefined),-,-,-,-,-
Cc1ccc2oc(-c3cc(NC(=O)Cc4ccccc4)ccc3Cl)nc2c1,.,.,64,.,.
COc1ccc(Br)cc1C(=O)Nc1nc2ccc(F)cc2s1,-,1.8µM,-,-,-
CC(C)CNC(=O)/C=C/CCCCc1ccc2c(c1)OCO2,-,.,.,.,-
C=C(COC(=O)C(O)C(O)CN)C12OC1C1(C)C(=CC2=O)C(O)C(O)CC1C (centres undefined),-,.,.,.,-
COc1ccc(C(=O)Nc2nnc(C)s2)cc1,-,?,-,-,-
Cc1cc2c(s1)c1cnn(Cc3c(Cl)cccc3Br)c(=O)c1n2C,.,.,.,.,-
O=C(Nc1ccc(Br)cc1)c1cccc(S(=O)(=O)N2CCc3ccccc32)c1,?,-,-,25µM,-
CC1=C(C(=O)OC2CCCC2)C(c2ccccc2C(F)(F)F)CC(=O)N1 (centres undefined),-,-,95.9,?,-
C#C[C@]1(O)CC[C@H]2[C@H]3CCc4cc(OC)ccc4[C@H]3CC[C@@]21C,-,?,.,-,-
O=C(c1cc(O)c(O)c(O)c1)c1ccc(O)c(O)c1O,?,-,-,-,31.6µM
CCCN1CCCc2cc(CN(CCCN3CCOCC3)C(=O)Nc3ccc(CC)cc3)ccc21,-,-,61,-,-
CCc1ccc(NC(=O)c2ccc(Cn3nc(N4CCN(c5ccccc5)CC4)ccc3=O)o2)cc1,-,-,-,?,?
SMILES,FH mod,HTT-AS promoter,GPR32 ag,HTT promoter inh,NTMT1 inhibitor
CC(C)(C)c1ccc(OCCn2cc(C(=O)c3ccco3)c3ccccc32)cc1,?,-,-,?,-
CNc1nc(-c2cccc3ccccc23)ccc1C#N,.,.,.,.,-
O=C(Nc1ccccc1)c1ccc(Cl)c(S(=O)(=O)Nc2ccccc2)c1,-,?,91.4,-,?
Cc1cc(NC(=O)c2cc(-c3cccc(Cl)c3)on2)nn1Cc1ccc(Cl)cc1,-,-,-,1.6µM,-
Cc1ccc(CNC(=O)CN2CCN(Cc3ccc(F)cc3)C2=O)cc1,-,-,-,-,?
CN(C)CCCNc1c2ccccc2nc2c1[nH]c1ccccc12,-,.,.,.,35µM
CCCOc1ccc(-c2nc3ccc(Br)cc3c(=O)o2)cc1,-,-,-,-,-
COc1ccc(C(=O)N(Cc2sccc2C)C2CCS(=O)(=O)C2)cc1Cl (centres undefined),-,-,-,-,-
